# Assay outcomes from PubChem.
# Cycloheximide cs: affects cycloheximide protein synthesis inhibition readout, counter-screen. cell reporter, cycloheximide protein synthesis inhibition counterscreen. AID 2314. hit rate 12% among 300,000. max response, %; in the data active = max response mostly above about 13%, no sharp cut-off; inactive = mostly below about 14%; note: read at 38.3 µM for the half of the compounds with a filed dose; 0% is about no effect
# SARS PLpro yeast: SARS-CoV PLP inhibition in yeast | S. cerevisiae expressing SARS-CoV PLpro, growth rescue | Potency, µM (doses to about 32.9 µM), for inactives: at the highest dose activity, positive = growth rescue, hits mostly activators | hit rate 0.19% among 330,000 | AID 485353; calls by dose curve; note: potency is the fitted concentration of half-maximal effect; 0% is about no effect; nearly all actives have a fitted effect of over 55% in size
# NS1 function inh: blocks influenza NS1 protein function | hit rate 0.4% among 270,000 | Potency, µM (series often up to 46.1 µM), for the others: at the top dose activity, positive = more growth; calls by dose curve; note: potency is the fitted concentration of half-maximal effect; actives are rising curves; nearly all actives have a fitted effect of over 50% in size
#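 Growth recovery, yeast-based: influenza A NS1 expressed in S. cerevisiae causes slow growth, and suppressors are detected by OD600. The parent strain without NS1 is used as positive control.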
# Shiga inhibitor: blocks Shiga toxin action in Vero cells; Vero cells, Shiga toxin protein synthesis inhibition reporter; inhibition, % at 38.7 µM; hit rate 9.2% among 290,000; in the data active = inhibition mostly above about 28%, no sharp cut-off; inactive = mostly below about 43%; note: 0% is about no effect
# Pf growth 48h: P. falciparum growth inhibition at 48 hours (one generation); P. falciparum luciferase growth in erythrocytes, 48 h; Potency, µM (titrated, usually from 28.7 µM), inactives show top-dose activity change, negative = inhibition, most hits filed as inhibitors; hit rate 5.9% among 310,000; note: potency is the fitted concentration of half-maximal effect; % is set by controls: 0 for no effect and ±100 for the full control effect
#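 Growth was read as firefly luciferase luminescence after a 48 h, 37 C, 5% CO2 exposure of compounds to reporter-bearing P. falciparum cultures (0.1% parasitemia, 2% hematocrit final) in Albumax-supplemented RPMI 1640.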
# Pf growth 96h: P. falciparum growth inhibition at 96 hour, primary screen for plastid delayed-death inhibitors; Potency, µM (series often up to 28.7 µM), without a hit: at the top dose activity change, negative = inhibition, actives largely listed as inhibitors; hit rate 6.9% among 320,000; AID 504834; P. falciparum luciferase reporter growth, 96 h; note: potency is the fitted concentration of half-maximal effect; % is set by controls: 0 for no effect and ±100 for the full control effect
#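 Cell-based qHTS: luciferase-tagged P. falciparum in erythrocytes (2% hematocrit, 0.05% parasitemia final) incubated with compounds for 96 hours, 37 C, 5% CO2; luciferase detection reagent then added and luminescence measured.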
# The depositor's hits bear a star; i = inactive; u = inconclusive; x = not tested or not shown; [ ] = another dose, or the depositor's remark. In the library only some 21% were active in any assay of this set; here they are far more common. Unless noted, calls come from the whole dose curve; as a rule, active = well fitted inhibition curve with a large enough effect; inconclusive = small, poorly fitted or top-dose-only effect, or another doubt; inactive = no such curve, though single readings can be large or run the other way.
SMILES,Cycloheximide cs,SARS PLpro yeast,NS1 function inh,Shiga inhibitor,Pf growth 48h,Pf growth 96h
CCOC(=O)c1ccc(NC(=O)N2CCc3ccccc32)cc1,28.6*,-3.2%,-4.6%,58.4*,64.0%,x
CCN(CC)c1ccc(/C=C/C(=O)c2ccc(Br)cc2)cc1,13.5*,-18.3%,-0.4%,-3.4,22.4%,-9.2%
O=C(NCCCNCCCNC(=O)c1ccc(/C=N/O)nc1)c1ccc(/C=N/O)nc1,-1.8,1.3%,7.8%,-5.8,9.28µM*,2.62µM*
O=C(CC(SCCO)c1ccc(F)cc1)c1ccco1 (stereo not given),52.5*,-12.1%,-145.6%,104.2*,u,-6.6%
COC(=O)c1c(-c2ccc(SC)cc2)sc2ccccc12,x,-1.9%,x,x,u,5.86µM*
O=C(Oc1cccc(-n2cnnn2)c1)c1ccccc1Cl,-1.5,-0.7%,-3.3%,-5.4,35.0%,62.9%
CC1(C)C2CCC1(C)C1(C2)NC(=O)c2ccccc2O1 (stereo not given),-2.3,-8.0%,8.0%,-2.2,-5.3%,50.2%
COC(=O)c1ccccc1NC(=O)COc1ccc2c(c1)OCO2,5.7,-0.8%,-6.0%,12.4,11.5%,u
CN(Cc1nc2ccccc2c(=O)[nH]1)C(=O)COc1ccccc1Cc1ccccc1,x,4.7%,x,x,u,u
COc1ccc(-c2cc(C(=O)N3CCCC3)c3ccccc3n2)cc1OC,18.8,u,-0.1%,-6.2,u,-19.8%
CCOC(=O)C1CCN(C(=O)CNC(=O)c2nn(-c3ccc(OC)cc3)c(=O)c3ccccc23)CC1,27.4*,0.4%,-6.3%,27.6,u,u
CN(CC(=O)N1CCCCCC1)S(=O)(=O)c1ccc(F)cc1,39.0*,-1.2%,-0.7%,104.7*,60.0%,12.0%
CSc1nc(NCC(C)C)c2c3c(sc2n1)CN(C)CC3,-0.4,-0.1%,4.0%,-10.2,u,3.29µM*
O=C(CCc1nnc(Cc2ccc3c(c2)OCO3)o1)NC(c1ccccn1)C(F)(F)F (stereo not given),-2.3,-1.0%,-1.2%,28.2,u,u
Cc1ccc(SCC(=O)NCCc2ccccc2)cc1,14.0*,-7.2%,23.9%,17.5,19.5%,u
CC(=O)/C=C/c1ccccc1Oc1c(F)c(F)nc(F)c1F,7.0,-0.6%,0.6%,-4.7,u,9.28µM*
N#C/C(=C\c1cccs1)c1nc2ccccc2[nH]1,31.6*,-27.7%,-4.0%,106.7*,u,-7.7%
O=C1CC(c2ccco2)CC(O)=C1C=Nc1cc(Cl)ccc1O (stereo not given),11.3,-10.0%,1.9%,24.1,9.28µM*,u
Cc1ccc(C)c(N2N=C(C(=O)Nc3ccccc3N3CCCC3)CCC2=O)c1,6.1,-0.9%,-2.0%,13.5,u,u
COc1cccc(C2=NOC(C(=O)Nc3cccnc3Cl)C2)c1 (stereo not given),10.1,0.5%,x,-10.9,-1.7%,u
COc1ccc(OC)c2c(C)c(C)[nH]c12,4.5,0.9%,-1.7%,23.3,u,0.0%
COC(=O)c1cc(S(=O)(=O)NC2CCCCC2)cn1C,-1.9,-1.5%,14.4%,-5.3,-14.2%,25.7%
O=C(NCc1nc2ccccc2[nH]1)C1=C[C@@H](c2csc3ccccc23)C[C@@H](OCc2ccc(CO)cc2)O1,2.6,-0.8%,15.7%,3.8,u,3.29µM*
COc1ccc(C(=O)/C=C/C(=O)N(Cc2ccc(F)cc2)C(C(=O)NC2CCCCC2)c2ccncc2)c(O)c1 (stereo not given),-1.4,-26.8%,1.5%,-14.0,5.22µM*,-23.5%
O=C(Nn1cnc2ccccc2c1=O)c1ccc(Cl)c([N+](=O)[O-])c1,-1.3,0.5%,0.1%,-3.6,24.3%,u
SMILES,Cycloheximide cs,SARS PLpro yeast,NS1 function inh,Shiga inhibitor,Pf growth 48h,Pf growth 96h
COC(=O)C(NC=O)C(O)(Cc1ccccc1)C(F)(F)F (stereo not given),56.5*,6.3%,-2.8%,73.7*,46.1%,-11.5%
CCOC(=O)c1sc(NC(=O)CC)nc1C,12.1,-1.3%,x,19.0,-2.8%,19.8%
CCN(CC)CCNC(=O)c1ccc2c(c1)ncn2C1CCCCC1,-0.9,5.6%,-7.0%,-9.3,12.2%,74.5%
NC1=NN=C(c2ccc3c(c2)OCCO3)CS1,-1.1,1.7%,x,23.9,i,36.2%
N/C(=N\OC(=O)/C=C/c1ccccc1)c1ccccn1,20.2*,-2.0%,-10.3%,30.2,-49.6%,22.7%
CCOC(=O)C1CCN(C(=O)CC(C)S(=O)(=O)c2ccc3c(c2)NC(=O)CO3)CC1 (stereo not given),-0.4,-1.1%,-14.5%,4.6,-7.6%,u
Fc1ccc(C2=NNC(=NCc3ccccc3)SC2)cc1F,33.6*,0.6%,x,64.4*,u,u
O=C(COC(=O)CCNS(=O)(=O)c1ccccc1)Nc1ccc(OC(F)F)cc1,x,3.1%,x,x,0.8%,-16.0%
O=C(O)c1ccc(N/N=C/c2ccc(-c3cc(Cl)ccc3Cl)o2)cc1,81.4*,-9.4%,1.8%,112.1*,85.4%,-2.1%
COc1cc(CCC(=O)OCC(=O)Nc2ccc(Br)cc2F)cc(OC)c1OC,0.7,-2.4%,-10.4%,-7.0,u,41.5%
CC(=NCCc1c(C)[nH]c2ccc(OC(F)(F)F)cc12)C1=C(O)CC(c2ccccc2)CC1=O (stereo not given),-11.2,0.1%,x,-10.0,u,93.0%
O=C(COC(=O)c1ccc(O)cc1O)Nc1ccc2c(c1)OCCO2,x,0.7%,x,x,169.7%,68.6%
Cc1ccc(C)c(N2CCN(C(=O)C3CCN(S(=O)(=O)c4c(C)noc4C)CC3)CC2)c1,-1.5,-0.7%,25.8%,1.2,u,u
CC(C)(C)n1nc(-c2ccc(Cl)cc2)c2c(N)ncnc21,-2.4,-24.9%,-81.1%,-17.0,11.7µM*,3.7µM*
O=C(c1cccs1)N1CCCC(c2nc3c(nnn3Cc3c(Cl)cccc3Cl)c(=O)[nH]2)C1 (stereo not given),-4.4,1.0%,-5.5%,-12.2,13.1µM*,u
O=C(c1ccccc1O)N1N=C(c2ccccc2)CC1(O)C(F)(F)F (stereo not given),-0.5,21.8%,x,1.4,9.2%,u
O=C(COc1ccccc1Br)N1CCN(C(=O)c2ccco2)CC1,-3.4,1.8%,-4.5%,-3.9,-9.0%,u
Cc1ccc(C(=O)Nn2cnc3ccccc3c2=O)cc1C,44.4*,-1.7%,2.7%,82.9*,88.1%,-16.8%
CC1CCCCC1NC(=O)/C(C#N)=C/c1ccccc1F (stereo not given),9.5,-87.8%,-48.3%,11.4,u,11.7µM*
COc1cc2c(cc1NC(=O)COC(=O)Cn1cnc3ccccc31)oc1ccccc12,36.2*,-31.3%,-54.7%,79.3*,62.9%,-1.7%
COc1cccc(CNC(=O)CCNS(=O)(=O)c2cccs2)c1,-0.9,-1.9%,-10.1%,-3.3,25.3%,1.17µM*
CCNC(=S)N/N=C/c1sccc1C,6.1,0.6%,x,33.7*,u,u
